High-throughput results (PubChem BioAssay)
Only some compounds are listed: those with a hit (about 3.1% of all), similar ones and a draw of the others.
PriA SSB inh – blocks PriA binding to SSB C-terminal tail. AlphaScreen SSBct-PriA binding, biotinylated peptide. inhibition, % at 33 µM. 0.6% of 430,000 active; in the data active = inhibition mostly above about 37%, no sharp cut-off; inactive = mostly below about 20%;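 note: plate controls were negative control peptide for no effect and reference peptide for full effect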
BoNT-A LC inh2 – inhibitors of Botulinum neurotoxin A light chain protease; inhibition, % at 10 µM; 0.17% of 360,000 active; multiplex microsphere protease substrate cleavage, flow cytometry; AID 588499; note: plate controls were buffer without enzyme for full effect and enzyme alone for no effect
Anthrax LF inh2 – inhibitors of Bacillus anthracis lethal factor protease; inhibition, % at 10 µM; AID 588501; multiplex microsphere protease cleavage assay, LF; 0.12% of 360,000 active; note: plate controls were buffer without enzyme for full effect and enzyme alone for no effect
BoNT F protease – blocks Botulinum neurotoxin F light chain protease; Multiplex microsphere protease cleavage assay, flow cytometry; inhibition, % at 10 µM; 0.22% of 360,000 active; in the data active = inhibition above about 35%, passing the limit was not always enough; inconclusive = no clear call, values can overlap the other calls; note: plate controls were buffer without enzyme for full effect and enzyme alone for no effect
Autofluor counter – flagged as autofluorescent in microsphere protease counterscreen; AID 624483; compound autofluorescence counterscreen, microsphere flow cytometry; stronger effect = higher value; fluorescence intensity (no concentration beside the values); 3.1% of 360,000 active; in the data active = fluorescence intensity above about 16000; inconclusive = no clear call, values can overlap the other calls
Starred values were filed as active, the others as inactive; u = inconclusive; x = no result given; ! = a repeat was not active. Cut-off read from the data, not from the text of the source, unless noted: active = inhibition above about 30%; inconclusive = no clear call, values can overlap the other calls; inactive = below that.

SMILES	PriA SSB inh	BoNT-A LC inh2	Anthrax LF inh2	BoNT F protease	Autofluor counter
CCOC(=O)Cn1c(-c2cccnc2Cl)nc2cc(Cl)c(Cl)cc21	-16.9	u	2.2	-1.5	20399*
COc1ccccc1C(=O)NCC(c1ccsc1)N1CCOCC1 (stereo unspecified)	-22.0	x	x	x	x
Cc1cccc(OC(=O)C2C(c3ccccc3)C(C(=O)O)C2c2ccccc2)c1 (stereo unspecified)	-6.8	2.8	-0.8	5.6	15795
Cc1cc(S(=O)(=O)NC[C@@H](c2cccs2)S(=O)(=O)c2cccs2)ccc1F	-29.0	x	x	x	x
O=C(Cc1ccc(NC(=O)c2ccccc2F)cc1)NCc1cccs1	-5.0	x	x	x	x
CCOc1ccccc1NC(=O)c1ccc(NC(=O)c2ccco2)cc1	-12.5	-0.6	3.2	4.6	3366
CC(=O)Nc1cccc(NC(=O)Nc2ccc(C(C)=O)cc2)c1	-21.6	-1.0	-0.1	25.1	4198
C[C@](O)(CNC(=O)C(=O)Nc1ccccc1Cl)c1ccc(-c2ccccc2)cc1	-10.0	x	x	x	x
O=C(Nc1c(Cl)cccc1Cl)c1cc(=O)n(Cc2ccccc2)c(=O)[nH]1	-12.0	u	1.7	-0.6	21337*
O=C(C[n+]1cc(Br)cc(Br)c1)c1ccc(Cl)cc1	1.6	8.0	5.3	-11.2	3666
CC(C)OCCCNC(=O)c1ccc(CS(=O)(=O)Cc2ccccc2F)o1	-12.5	-0.3	-2.2	0.2	20731*
S=C(Nc1ccc2nccnc2c1)N1CCOCC1	70.6*	1.1	0.5	-3.6	2575
COc1ccc(CCNC(=O)c2ccc(CS(=O)(=O)c3ccc(Cl)cc3)o2)cc1OC	-5.0	4.6	0.7	1.6	17952*
O=C(Nc1ccccc1F)c1cc(C2CCN(C(=O)[C@@H]3CC=CCC3)CC2)[nH]n1	-14.0	x	x	x	x
O=C1CC(SCc2nc3ccccc3[nH]2)C(=O)N1c1ccc(F)c(Cl)c1 (stereo unspecified)	1.3	-0.1	-4.0	-2.6	22834*
O=C(Nc1cc(C(F)(F)F)ccc1-n1cncn1)c1ccc(Br)cc1	-9.8	-0.2	-0.6	0.2	24053*
COc1ccccc1OCCNC(=O)c1cc(-c2cc(C)ccc2C)n[nH]1	-13.0	x	x	x	x
COc1ccc(CN2CCC(C(N)=O)CC2)cc1OCc1ccccc1	-7.0	-5.4	1.0	u	3993
CCN(CC)CCN(C(=O)c1ccc2c(c1)CCCC2)c1nc2ccc(OC)cc2s1	46.0*!	-1.0	-3.8	7.8	4433
CCOc1ccc(NC(=O)Cc2ccccc2)c([N+](=O)[O-])c1	42.9*	-0.1	-0.6	-1.2	2563
CCn1c(CSc2nc3ccccc3s2)nnc1SCC(=O)c1ccc2c(c1)OCCO2	7.0	0.8	-5.2	-9.1	4130
CC(C)N1CCc2c(sc(NC(=O)c3ccc(C(=O)c4ccccc4)cc3)c2C(N)=O)C1	80.8*	1.6	-0.5	3.2	6022
COC(=O)c1ccc(NC(=O)c2sc3nc(-c4ccccc4)cn3c2C)cc1	-10.3	-1.4	-1.6	-0.7	21396*
COc1cc2cc(C(c3nnnn3C3CCCC3)N(C)C3CCCCC3)c(=O)[nH]c2cc1OC (stereo unspecified)	3.6	-1.6	0.4	-1.3	21407*
Cc1cc(C(C)(C)C)cc(S(=O)(=O)Nc2cccc(C(=O)O)c2)c1C	-24.0	3.8	-10.4	4.8	20337*
SMILES	PriA SSB inh	BoNT-A LC inh2	Anthrax LF inh2	BoNT F protease	Autofluor counter
C=CCn1c(SCC(=O)Nc2scc(-c3ccc(F)cc3)c2C(=O)OCC)nc2scc(-c3ccco3)c2c1=O	-11.0	x	x	x	x
Cc1ccc(N/C(N)=N/c2nc(CSc3ccc(C)cc3)cc(=O)[nH]2)cc1	x	-1.6	0.4	-1.7	23020*
CSc1ccccc1-n1nnnc1SCC(=O)NCc1cccs1	-9.8	-1.7	-18.1	u	5236
CC(C)c1ccc(C2CC(=O)N3CN(Cc4ccco4)CSC3=C2C#N)cc1 (stereo unspecified)	12.0	u	u	u	u
COC(=O)Nc1ccc(S(=O)(=O)NCC(=O)O)cc1	-1.0	x	x	x	x
CCSc1nnc(C(N)Cc2ccccc2)o1 (stereo unspecified)	6.3	-0.4	5.1	-1.6	3369
O=C(CCNc1n[nH]c(=O)[nH]c1=O)N1CCOCC1	-3.6	u	-1.0	0.5	22002*
Cc1cc2nnc(SCC(=O)Nc3ccccc3C(F)(F)F)n2c2ccccc12	-4.0	x	x	x	x
O=[N+]([O-])c1ccccc1Nc1cccc(F)c1	48.7*	-0.6	-11.2	-1.8	3811
Cn1c(=O)[nH]c(=O)c2c1nc(OC(=O)c1ccccc1)n2CC(O)COc1ccc(F)cc1 (stereo unspecified)	1.5	-1.0	1.2	-3.8	16708*
Nc1c(NCCCN2CCOCC2)c2ccccc2oc1=O	3.2	-3.7	2.1	-5.1	21802*
Cc1c(N=Cc2ccc(-c3ccc(Cl)cc3)o2)c(=O)n(-c2ccccc2)n1C	4.3	-0.9	-5.2	-12.4	2587
NC(=S)NNC(=O)c1ccccc1	-5.0	-1.6	-5.4	-3.8	24370*
COc1cc(OC)c2c(-c3ccccc3)cc(=O)oc2c1C(CCN1CCCCC1)c1ccc(N(C)C)cc1 (stereo unspecified)	74.3*	-1.2	-8.2	-14.3	4201
CCN1C(=O)C(CC(=O)NCc2ccc(Cl)cc2)N(CC)C1=O (stereo unspecified)	1.8	-1.1	-0.2	-1.2	20390*
O=C(Nc1ccccc1OC(F)(F)F)c1ncc(-c2ccc(F)cc2)o1	-12.0	x	x	x	x
COc1ccc(C2CC(=O)N3CN(Cc4ccco4)CSC3=C2C#N)cc1 (stereo unspecified)	-2.4	u	1.0	1.5	20177*
COc1ccccc1NC(=O)c1ccccc1NC(=O)c1cc(Cl)ccc1NC(=O)c1ccco1	-11.5	u	-0.1	2.7	21221*
COc1ccc(NC(=O)Cn2cnc3c(sc4nc(C)cc(-c5ccccc5)c43)c2=O)c(OC)c1	-1.0	x	x	x	x
Cc1ccc(S(=O)(=O)NCC2CCN(c3nc4ccccc4s3)CC2)s1	62.0	x	x	x	x
CCOc1ccc(S(=O)(=O)N2CCCN(S(=O)(=O)c3ccc(OCC)c(C)c3C)CC2)c(C)c1C	-6.0	x	x	x	x
Cc1noc(NS(=O)(=O)c2ccc(NC(=O)c3ccoc3C)cc2)c1C	-12.1	0.2	-2.9	1.4	6406
Cc1cccc(N=Cc2cc3c(cc2[N+](=O)[O-])OCO3)c1	45.0*	0.4	-11.6	-3.2	9466
O=C(COc1ncccn1)Nc1cccc(C(F)(F)F)c1	-6.0	x	x	x	x
CCOC(=O)CN1CC(c2nc(-c3ccco3)no2)C1	-4.0	x	x	x	x
SMILES	PriA SSB inh	BoNT-A LC inh2	Anthrax LF inh2	BoNT F protease	Autofluor counter
CCn1nc(C)c2c1c(=O)n(Cc1ccc(F)cc1)c(=O)n2CC(=O)Nc1ccsc1C(=O)OC	-24.0	x	x	x	x
CC(C)C(c1nnnn1C1CCCC1)N(C)C1CCCCC1 (stereo unspecified)	-2.9	u	-0.2	-3.6	20923*
Cc1ccc(C(=O)Nc2ccc(C(=O)NCCNC(=O)c3ccccc3C)cc2)cc1	-22.0	x	x	x	x
Cc1cccc2cc(C=NNC(=O)c3ccccc3O)c(Cl)nc12	-11.8	x	x	x	x
Cc1noc(C)c1CSc1ccccc1C(=O)N1CCN(c2ccccc2)CC1	17.0	2.1	4.1	12.6	3223
O=C(O)/C(=N/NC(=O)c1ccc(Cl)cc1)c1ccccc1	x	u	30.7*	u	4073
CN(C)/C=C/C(=O)c1ccc2noc(-c3cccc(F)c3)c2c1	-5.3	10.4	0.8	7.3	3510
CCOC(=O)N1CCN(C(=O)c2ccccc2N(C)S(C)(=O)=O)CC1	-1.3	-2.2	-3.8	-3.7	16798*
CCN(c1ccccc1)S(=O)(=O)c1ccc(OCC(=O)O)cc1	-5.0	x	x	x	x
